Columns and labels:
Assay in all cases: PBM binding z-score (relative to random genomic background probes); higher = stronger binding; sequences stand for … in GC…GCGATTGACAGCGTAGAATGAAGG
[1] = system: FXR:RXRa (NR concentration 270 nM, RXRa partner concentration 90 nM)
Outline: (§1)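 Antibodies against each partner of ligand-free nuclear receptor dimers (one per run) detected binding on custom Agilent 4×180K protein-binding microarrays after 1 h incubation. The double-stranded probes had 34-nt variable regions carrying direct-repeat seeds, single-nucleotide variants, half-site ablations and random human genomic background sequences. Binding z-scores, from regression-normalized fluorescence, use the random background probes as reference.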

[2] = system: LXRa:RXRa (NR concentration 270 nM, RXRa partner concentration 90 nM)
Outline: as §1

[3] = system: LXRa homodimer (NR concentration 270 nM)
Outline: as §1

[4] = system: LXRb:RXRa (NR concentration 270 nM, RXRa partner concentration 90 nM)
Outline: as §1

[5] = system: LXRb homodimer (NR concentration 270 nM)
Outline: as §1

[6] = system: PPARa:RXRa (NR concentration 270 nM, RXRa partner concentration 90 nM)
Outline: as §1

[7] = system: PPARg:RXRa (NR concentration 180 nM, RXRa partner concentration 90 nM)
Outline: as §1

[8] = system: PPARg:RXRa 270nM:90nM, anti-RXR (NR concentration 270 nM, RXRa partner concentration 90 nM)
Outline: as §1

[9] = system: PPARg:RXRa 30nM:10nM, anti-RXR (NR concentration 30 nM, RXRa partner concentration 10 nM)
Outline: as §1

[10] = system: PPARg:RXRa 90nM:30nM, anti-RXR (NR concentration 90 nM, RXRa partner concentration 30 nM)
Outline: as §1

| Sequence | PBM binding z-score [1] | PBM binding z-score [2] | PBM binding z-score [3] | PBM binding z-score [4] | PBM binding z-score [5] | PBM binding z-score [6] | PBM binding z-score [7] | PBM binding z-score [8] | PBM binding z-score [9] | PBM binding z-score [10] |
| --- | --- | --- | --- | --- | --- | --- | --- | --- | --- | --- |
| CGTACTGGGCCATCAGGTCATTGATATCAACGTT | 1.44 | 1.12 | 0.948 | 1.53 | -0.168 | 2.78 | 2.86 | 3.82 | 1.21 | 3.32 |
| ATCTCTAGGAAACCAAGTTCAGTGAATGCCGAAC | 0.256 | 0.434 | 0.599 | 0.317 | 0.4 | 0.151 | -0.0218 | 0.0648 | 0.0428 | 0.082 |
| TCTTGTAGATCAACAGGATGTTAAGAAAGATCGA | 0.365 | 0.173 | -0.3 | 0.12 | -0.659 | 0.612 | 0.227 | 1.3 | 2.66 | 1.97 |
| CGTGCAAGGTCAAGGTCAGTGAAAGAGACTCGAA | 7.71 | 5.78 | 1.12 | 4.86 | 0.639 | 6.13 | 6.66 | 6.55 | 2.87 | 5.51 |
| CTTGCTAGGTCAATGGTCAGCTAAAGCAGCTCGC | 2.93 | 2.77 | 0.107 | 1.33 | -0.0348 | 3.41 | 5.43 | 5.94 | 4.16 | 5.69 |
| TCATATAGGTAAAAGGCGAAAGTCGGTGTGGTAA | 0.336 | 0.537 | 0.094 | 0.746 | -0.359 | 2.66 | 4.65 | 6.15 | 6.72 | 7.04 |
| TCGAGTAGGTTAGCGGCATTCAGAATGGCGTCGA | -0.731 | -0.487 | -0.848 | -0.653 | -1.3 | 0.0919 | -0.173 | 0.409 | 0.448 | 0.475 |
| ATATGTAGGTTACATCCGGGTAATTCAGGCTATG | 0.626 | 5.83 | 1.24 | 3 | 0.708 | 3.26 | 5.44 | 4.35 | 1.75 | 3.32 |
| CCTAGTTGGTCAGGAGGTCACACACCGGATATGA | 3.73 | 3.67 | 2.08 | 3.3 | 0.83 | 4.11 | 3.41 | 3.95 | 1.75 | 3.27 |
| ATATGTGGGTTAGCTGGGGTCATTCAGACTAGGC | 4.69 | 5.5 | 2.93 | 4.93 | 2.51 | 5.09 | 5.17 | 4.9 | 2.27 | 4.19 |
| ACTATTAGTTGACTTAGGGCTACCGATACGACGC | 0.0661 | -0.121 | -0.0225 | -0.352 | 0.601 | -0.131 | 0.862 | -0.0974 | 0.182 | -0.112 |
| TCCTGTAGATCAATAGAGGTTAAGAAAGTGCGCT | 0.952 | 3.56 | 0.803 | 1.93 | 0.0925 | 1.74 | -0.0634 | 1.63 | 2.77 | 2.39 |
| GTACCAAGGTGATTAGGTCGTTGATGAGTAGGCG | 0.478 | 0.469 | 0.085 | 0.0701 | -0.428 | 0.886 | 0.547 | 0.741 | -0.00723 | 0.0201 |
| CCTAGTTGGTCAAGGTCACACACGCTATAGGTAC | 4.71 | 4.18 | 2.66 | 3.92 | 1.23 | 4.33 | 3.35 | 3.96 | 1.66 | 3.2 |
| ATCTCTAGGTATAGATAGTTCAGTGAATGCAAAT | 0.0439 | 0.281 | 0.536 | 0.328 | 0.404 | 0.225 | 0.685 | 0.289 | 0.345 | 0.323 |
| TCTCTTAGTTGATTAGGGCAACCGAAACAGCGGA | 0.698 | 0.799 | 0.13 | 0.868 | 1.26 | 1.22 | 0.00699 | 2.24 | 3.88 | 3.1 |
| TAGCCTAGGTCAGATCTGGCCAGTATACGCTATA | 1.53 | 1.13 | -0.379 | 0.773 | 0.0198 | 1.43 | 0.793 | 0.718 | -0.145 | 0.178 |
| CCTAGTTGGTCAGGAGGTCATACACCGGATATGA | 3.81 | 3.61 | 2.79 | 3.13 | 0.702 | 3.89 | 2.72 | 3.82 | 1.58 | 2.89 |
| CAAACTAGGTCACGAAAGGTCACAGTCGAATGAC | 6.73 | 7.6 | 5.88 | 6.82 | 1.64 | 6.62 | 10.1 | 8.34 | 6.6 | 8.57 |

| Sequence | PBM binding z-score [1] | PBM binding z-score [2] | PBM binding z-score [3] | PBM binding z-score [4] | PBM binding z-score [5] | PBM binding z-score [6] | PBM binding z-score [7] | PBM binding z-score [8] | PBM binding z-score [9] | PBM binding z-score [10] |
| --- | --- | --- | --- | --- | --- | --- | --- | --- | --- | --- |
| CCGGACAGGTGAGAAGGTAACTCAGCCTCGATTA | -0.332 | -0.196 | -0.289 | -0.26 | -0.839 | 0.454 | 0.347 | 0.118 | -0.24 | -0.183 |
| GTATATAGGTAATACAAGGTGAAAGTCCGATTGT | 0.948 | 2.78 | 0.975 | 0.947 | 0.188 | 2.78 | 3.05 | 2.69 | 1.39 | 1.94 |
| GCGTCTGGGGCATCAGCAGGTTACCATAACTTAA | -0.332 | -0.363 | -0.529 | 0.524 | -0.962 | 0.996 | 0.169 | 0.239 | -0.644 | -0.174 |
| AGTCAAAGTTCACTGGGTAACGTAAGATTCAGCT | 5.3 | 5.02 | 3.18 | 2.98 | 0.65 | 4.78 | 7.5 | 6.72 | 3.78 | 6.4 |
| AGTCAAAGTTCATCTAGGTAACGGAAGATATGCT | 6.87 | 6.02 | 4.37 | 3.7 | 1.73 | 4.86 | 6.85 | 6.48 | 3.55 | 5.62 |
| GGAACGAGGGCATTCGAGTTGCTAGCATGGCGAT | 0.791 | 0.5 | -0.577 | -0.157 | -0.675 | 0.953 | 0.443 | 0.479 | -0.435 | -0.173 |
| TCTAGTTGGTCAAAGGTCACCCACTCGAAATGCG | 5.47 | 5.45 | 3.51 | 5.12 | 1.68 | 6.36 | 11.3 | 9.99 | 10.9 | 12.3 |
| CCTACTGGGCCTTCAGGTCATTGATATCAACGTT | 1.24 | 0.751 | 0.919 | 1.3 | -0.3 | 1.93 | 0.682 | 1.85 | 0.024 | 1.09 |
| CGTCCAAGGTCAGCAGGACAGTGAAAGCGACGTG | 5.11 | 3 | -0.143 | 2.24 | -0.588 | 4.36 | 2.83 | 3.16 | 0.274 | 2.07 |
| AGAATGAGGTTATACGTAGATCATGGAAGAAAGT | 2.28 | 2.35 | 0.00529 | 1.76 | 0.0323 | 3.28 | 2.34 | 2.58 | 1.01 | 1.79 |
| TCGAGTAGGTTAACAATGGGGCATTCAGCTTTCT | 0.324 | 3.77 | -0.204 | 1.79 | -0.704 | 1.59 | 0.576 | 1.22 | 1.31 | 1.29 |
| CTTTACGGGTCACGAGGTTATAGCACGACGAGCG | 7.21 | 5.4 | 1.34 | 4.38 | 0.444 | 6.35 | 8.06 | 7.02 | 4.31 | 6.25 |
| GCTGCTAGGTCAACTGGTGGTCAGCTAAAGCTCG | 4.15 | 3.04 | -0.00351 | 1.99 | -0.442 | 3.55 | 2.75 | 3.48 | 0.603 | 2.25 |
| CCTACTGGGCCAGAAAGGTCATTGATGCCGATAA | 3.9 | 4.7 | 3.35 | 4.16 | 0.28 | 4.76 | 2.59 | 3.87 | 1.21 | 2.91 |
| GGAACGAGGGCAAAGTTGGTAGCATCTGTCGACG | 1.06 | 0.577 | -0.241 | 0.306 | -0.429 | 3.14 | 5 | 5.51 | 4.45 | 5.44 |
| TGTCGAAGTTCAAAGGTAACGTAAGTATCCACAC | 4.25 | 4.02 | 1.18 | 3.18 | 0.108 | 4.72 | 4.47 | 5.23 | 2.95 | 4.34 |
| CTCGAAAGGTCGCTTGAGGTGAGTATACGGATAA | 4.18 | 3.88 | -0.291 | 2.68 | -0.203 | 4.15 | 2.15 | 2.92 | 0.841 | 1.64 |
| TTACCAAGGTGAGCTGAAGTCGTTGATCCAACTC | -0.293 | -0.529 | -0.801 | -0.542 | -1.23 | 0.187 | -0.231 | 0.143 | -0.185 | 0.0287 |

— the supplement of paper PMC6555819
